Experiment: binders from COS7 lysate, DM2A8 probe, primary screen, torsin A project, cell lysate, small-molecule microarray, fluorescence 635/667 (AID 1065)
Settings: higher = more signal, COS7 lysate expressing mutant human TOR1A

SMILES | composite z-score
Cc1ccc(C2CC=C(C(=O)O)CN2S(=O)(=O)c2ccc(C)cc2)cc1 (stereo unspecified) | 0.157
COc1ccc([Si](C)(C)[C@H]2[C@H](CC(=O)N3CCC[C@H]3CO)O[C@@]3(C(=O)N(Cc4cccc(N5C(=O)COc6ccccc65)c4)c4ccccc43)[C@@H]2C)cc1 | 0.149
CC(CCN1CCc2nc(-c3ccccc3)c(-c3ccccc3)cc2C1)=NOC[C@@H](C)[C@H](OCc1ccccc1)C(C)C | -1.01
CN1C(=O)C2C(C1=O)C1C=C(CCCO)C2C(c2ccc(CN3CCCC3)cc2)N1C (stereo unspecified) | 0.249
CCc1cc2c(nc1CC)CCN(CCC(C)=NO[C@@H](C)c1cc(-c3c(C)cc(C)cc3C)no1)C2 | 0.0396
CS(=O)(=O)CCOC(=O)C1=CC(CCCO)=CC(c2cccs2)N(Cc2cccc(OC(F)(F)F)c2)C=C1C(=O)OCCS(C)(=O)=O (stereo unspecified) | 1.76
O=C1CCCC=C1C(O)CCOCc1ccccc1 (stereo unspecified) | 0.858
CC(C)=CCCC(C)=CCON=C1[C@H]2CCn3c(=O)n(Cc4cc5c(cc4Cl)OCO5)c(=O)n3[C@H]2[C@H](O)[C@@H]2O[C@H]12 | 1.2
O=C1C2=CC[C@H]3C(=O)N(Cc4ccc5c(c4)OCO5)C(=O)[C@H]3[C@H]2[C@H](O)[C@@H]2O[C@H]12 | 0.295
CO[C@@H]1COC(=O)CC=C[C@@H](C)[C@@H]2C=C[C@H](O)[C@@H](COC(=O)[C@H](C)NC(=O)CC=C[C@H]1C)O2 | 0.977
COCCOC(=O)N1C(=O)[C@@]2(c3cc(C#CC4(O)CCCCCC4)ccc31)[C@H](c1ccc(OCCO)cc1)N1[C@H](c3ccccc3)[C@H](c3ccccc3)OC(=O)[C@H]1[C@@H]2C(=O)NC[C@H](O)c1ccccc1 | 1.11

Source: PubChem BioAssay
